High-throughput results deposited in PubChem BioAssay by National Center for Advancing Translational Sciences (NCATS).
D2 antagonist: D2 dopamine receptor (human) antagonism. P14416. HEK293 TREx D2 cells, calcium flux, dopamine EC80. inhibition, % at 10 µM. 2% of 340,000 active. AID 485344; in the data active = inhibition above about 30%; inactive = below that, where a call was filed; note: 0% is about no effect
Target sequence (P14416 whole entry, looked up): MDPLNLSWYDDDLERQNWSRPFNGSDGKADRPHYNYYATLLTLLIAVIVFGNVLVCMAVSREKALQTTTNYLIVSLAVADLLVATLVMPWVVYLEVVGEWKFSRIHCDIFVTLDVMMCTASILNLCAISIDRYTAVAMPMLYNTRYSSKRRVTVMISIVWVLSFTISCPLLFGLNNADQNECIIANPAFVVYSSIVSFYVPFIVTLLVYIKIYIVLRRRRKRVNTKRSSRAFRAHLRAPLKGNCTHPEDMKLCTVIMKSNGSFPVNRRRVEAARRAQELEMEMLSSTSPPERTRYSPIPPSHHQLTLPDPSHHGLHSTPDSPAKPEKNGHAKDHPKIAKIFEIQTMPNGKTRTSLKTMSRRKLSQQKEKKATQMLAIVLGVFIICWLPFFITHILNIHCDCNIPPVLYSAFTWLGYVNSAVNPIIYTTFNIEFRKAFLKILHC
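Measurement of antagonist activity uses fluorescent calcium dye in inducible HEK293 T-REx D2 cells: 10 s baseline, compound addition with 180 s read, EC80 dopamine addition with a further 180 s read.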
D2 PAM-1: D2 dopamine receptor (human) potentiation; AID 485347; HEK293 T-REx D2, calcium flux, EC20 dopamine potentiation; 0.34% of 340,000 active; potentiation, % at 10 µM;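 active = potentiation over 3 SD above the plate norm, cut at about 30% in these data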; note: 0% is about no effect
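Calcium flux readout, no-wash dye, 1 read/s. Inducible HEK293 Trex D2 line, overnight 30 C. Compound alone 180 s (agonist flags), then EC20 dopamine, another 180 s to score potentiation.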
D2 PAM-2: human D2 receptor positive allosteric modulation; DiscoveRx D2 beta-arrestin cells, luminescence, 90 min; 100% = 57 uM dopamine signal; potentiation, % (test concentration not listed); P14416; 0.23% of 360,000 active; in the data active = potentiation above about 50%
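PathHunter beta-arrestin assay in DiscoveRx D2 cells. Compounds were added with an EC20 of dopamine (50 nM final) for 90 min at 37 deg C. Luminescence was read 1 h after detection reagent, with 57 uM dopamine as the EC100 control.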
D2 ag-1: D2 dopamine receptor (human) agonism; HEK293 T-REx D2 cells, calcium flux agonist mode; 0.53% of 340,000 active; P14416; activation, % at 2 µM;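 active = activation over 3 SD above normal in the single-dose calcium agonist read, cut at about 30% in these data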; note: 0% is about no effect
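Tetracycline-induced HEK293 T-REx cells with force-coupled D2 receptor, plated overnight at 30 C, loaded with no-wash calcium dye. After a 10 s baseline, compound was pin-added and calcium flux read kinetically for 180 s; calcium rises flagged agonists.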
D2 ag-2: human D2 receptor agonism in beta-arrestin assay; activation, % (test concentration not listed); DiscoveRx PathHunter D2 beta-arrestin, luminescence, 90 min; 100% = 57 uM dopamine signal; P14416; 0.084% of 360,000 active; AID 624465; in the data active = activation above about 40%
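Agonist mode: compounds alone added to overnight-plated D2 PathHunter cells for 90 min at 37 C, with 57 uM final dopamine (EC100) defining full response. Beta-arrestin recruitment detected by chemiluminescent reagent, read after 1 h at ambient temperature.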
* hit, by the source's call; . = no result shown. The list is not random: actives were taken first. Their share in the collection is about 2.4%.

SMILES	D2 antagonist	D2 PAM-1	D2 PAM-2	D2 ag-1	D2 ag-2
O=C(CSc1nnnn1Cc1ccccc1)NCC(=O)c1ccccc1	-18	-4	-24	0	-1
CC(CC(=O)N1CCN(C(=O)c2ccccc2)CC1)c1ccccc1 (stereo unspecified)	38*	-5	-1	1	1
C=CCNc1nc(N2CCCCC2)c(C#N)c2c1CN(Cc1ccccc1)CC2	72*	-13	-44	0	-5
O=c1c2c([N+](=O)[O-])cc([N+](=O)[O-])cc2sn1Cc1ccccc1	.	.	8	.	-7
S=c1nc(-c2ccccc2)n(CCCn2ccnc2)c2c1CCCC2	39*	3	-12	2	-4
CCOc1ccccc1C(=O)Nc1ccc(S(=O)(=O)Nc2ncccn2)cc1	.	7	.	0	.
CC(=O)N1CCc2cc(S(=O)(=O)NC(C(=O)Nc3ccc(C)cc3C)C(C)C)ccc21 (stereo unspecified)	.	-5	.	-1	.
CCC1=Nc2ccc(Br)cc2C(c2ccccc2)N1CC(=O)OC (stereo unspecified)	3	-22	-20	0	-4
Cc1c(/C(Cc2ccccc2)=N/O)c2ccccc2n1C	37*	-2	0	4	-3
COc1ccc2c(c1)[nH]c1c(=O)n(/N=C/C3C(C)C=C(C)CC3C)c(=O)[nH]c12 (stereo unspecified)	29	.	8	-1	-2
N#C/C(=C/c1ccc(N2CCOCC2)o1)C(=O)NC1CCCCC1	5	5	-17	18	-19
CCOc1ccc(OCCNC2CCCC2)cc1	16	-3	-5	0	-4
NC(=O)c1ccccc1N/C=C/C(=O)c1cccs1	-12	31*	-4	0	-7
COc1ccc2c(C#N)c3ccccn3c2c1	-2	-2	70*	4	7
COc1ccc(-n2nnnc2C2CCN(S(=O)(=O)c3cc(Cl)ccc3OC)CC2)cc1	.	4	.	1	.
O=c1c2ccccc2[nH]c(=S)n1CCCN1CCN(C2CCCCC2)CC1	82*	-24	-31	0	2
Cc1ccc(-c2c(C(=O)N3CCN(c4cccc(C)c4)C(C)C3)oc(=O)c3ccccc23)cc1 (stereo unspecified)	.	-1	.	0	.
Cc1c(Cl)cccc1NC(=O)CNS(=O)(=O)c1cccs1	.	-5	.	0	.
O=C(CN1CCN(c2ccc([N+](=O)[O-])cc2Cl)CC1)N1CCOCC1	-9	-4	1	0	-1
CCCCNCCCOc1cc(Cl)ccc1Cl	56*	-19	-19	0	-4
CCN1CCc2c(sc(NC(=O)c3ccc(S(=O)(=O)N(C)c4ccccc4)cc3)c2C(=O)NC)C1	1	1	-2	38*	-7
CCC(=O)NC1=C(Cl)C(=O)C(NC(=O)CC)=C(Cl)C1=O	-8	1	-60	2	42*
CC1CCN(Cc2c(C#N)c3ccccc3n2C)CC1	74*	-24	-49	2	-4
Nn1c(SC/C=C/c2ccccc2)nnc1-c1ccncc1	38*	18	-13	0	-5
CNCCCC1c2ccccc2C=Cc2ccccc21	75*	-26	-27	3	2
SMILES	D2 antagonist	D2 PAM-1	D2 PAM-2	D2 ag-1	D2 ag-2
CC12CCC3C(CCC4CC(O)CCC43C)C1CC(O)C2 (stereo unspecified)	.	.	2	.	-2
CCOc1ccccc1N1CCN(CC(=O)Nc2ccccc2C(=O)NC2CC2)CC1	13	-21	-33	0	2
CCOc1ccc(CNC(=O)C2CCN(C(=O)N3CC(CC)Oc4ccc(C)cc43)CC2)cc1OC (stereo unspecified)	.	-13	.	1	.
CCOC(=O)C1=C(C)OC(N)=C(C#N)C1c1ccc(C)s1 (stereo unspecified)	-12	2	7	0	-4
COc1ccc(OC)c(NC(=O)CNC(c2ccccc2)c2ccccc2)c1	31*	4	-3	0	-5
OC1CCCCC1Sc1nc2ccccc2s1 (stereo unspecified)	40*	-12	-2	0	-2
Cc1cccc(-n2c(SCC(=O)Nc3ccc(C)c(C)c3)nc3n[nH]c(C)c3c2=N)c1	.	-8	.	1	.
O=C(CN1CCc2ccccc2C1)Nc1ccccc1C(F)(F)F	4	-4	-2	34*	13
Cc1ccn2c(NC3CCCCC3)c(C)nc2c1	35*	-4	-5	0	1
CCCNC(=O)CSc1nc2ccc(OCC)cc2s1	35*	13	-1	1	-3
